Test results published in PubChem BioAssay AID624330 (Southern Research Specialized Biocontainment Screening …, 2012).
In all, about 340,000 compounds went through this assay and about 2,100 (0.62%) were called active.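 Rule for the calls: active = first-screen hits whose inhibition reached a set limit at any dose in the follow-up dose series; inconclusive = inhibition above the set first-screen limit but never retested; inactive = the rest.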 A selection follows. Potency and affinity values are given separately.

target: Rac GTPase-activating protein 1 (Homo sapiens) (UniProt Q9H0H5); assay: blockers of MgcRacGAP-driven Rac1 GTP hydrolysis – biochemical, ADP Hunter fluorescence, primary and confirmatory, confirmation (AID 624330); details: MgcRacGAP-stimulated Rac1 GTP hydrolysis, at 30 µM, hits give high values, GST-tagged Rac1 F28L mutant substrate;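 note: fluorescence reports GDP produced by GAP-driven GTP hydrolysis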
Sequence (Q9H0H5 whole entry, looked up): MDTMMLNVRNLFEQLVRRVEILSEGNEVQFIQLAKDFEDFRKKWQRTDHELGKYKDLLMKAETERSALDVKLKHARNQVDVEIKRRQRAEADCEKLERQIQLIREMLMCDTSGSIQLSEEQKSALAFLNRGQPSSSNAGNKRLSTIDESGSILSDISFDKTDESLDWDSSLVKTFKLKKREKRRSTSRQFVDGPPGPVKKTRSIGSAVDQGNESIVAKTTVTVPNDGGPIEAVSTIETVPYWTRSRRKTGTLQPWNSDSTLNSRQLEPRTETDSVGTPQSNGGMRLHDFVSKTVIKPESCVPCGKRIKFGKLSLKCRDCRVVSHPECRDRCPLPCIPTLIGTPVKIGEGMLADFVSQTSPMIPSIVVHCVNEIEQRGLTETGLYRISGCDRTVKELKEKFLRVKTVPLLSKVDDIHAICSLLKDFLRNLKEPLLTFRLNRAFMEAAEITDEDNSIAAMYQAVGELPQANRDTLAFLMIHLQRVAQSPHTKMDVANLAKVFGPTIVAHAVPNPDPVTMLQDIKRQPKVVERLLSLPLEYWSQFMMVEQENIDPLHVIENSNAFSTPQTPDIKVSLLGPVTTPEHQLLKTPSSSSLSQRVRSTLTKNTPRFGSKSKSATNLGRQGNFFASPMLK

inhibition, inactive:
O=S(=O)(c1ccccc1)c1nc(-c2ccccc2)oc1N1CCOCC1 6.03%
Cc1nnc(SCc2ccccc2)n1N -3.52%
O=C(O)c1ccc(/C=N/O)cc1 1.83%
CC(C)(C)NC(=O)C(c1ccccc1)N(C(=O)CNC(=O)c1cccs1)c1cccnc1 (stereo unspecified) 4.59%
COc1ccc(C=O)cc1Cn1c(=O)n(CCC(=O)NCc2ccco2)c(=O)c2sccc21 8.39%
Cc1cccc(C(=O)Nc2cccc(C(=O)N/N=C/c3cccc(C)n3)c2)c1 13.9%
CSc1cc(SC)ncn1 1.8%
CC(C)(CN1CCOCC1)NS(=O)(=O)c1ccccc1 1.36%
CCN(CC(=O)Nc1cccc(F)c1)Cc1nc2ccccc2c(=O)[nH]1 -2.26%
CN(C)C(/C=C/Nc1ccc(C#N)cc1)=C(C#N)C#N 4.16%
Cc1ccc(C2=CSC3=NCCN23)cc1 11.6%
CC1=CC(C)(C)N(C(=O)CNC2CCCCC2)c2cc(C)ccc21 30.1%
CC1=CC(C)(C)N(C(=O)CCl)c2cc(C)ccc21 2.46%
CCOc1ccccc1C(C(=O)NC1CCCC1)N(C(=O)c1csnn1)C1CC1 (stereo unspecified) 6.21%
CC(c1nnc(SCC(=O)NC(=O)NCc2ccco2)n1-c1ccc(Cl)cc1)N(C)C (stereo unspecified) 4.03%
CC/C(=C\c1ccc(Cl)cc1)c1ccncc1 5.22%
CCC(=Cc1ccccc1O)c1ccncc1 2.41%
CCOC(=O)C(NC(C)=O)C(=O)Nc1ccc(C(C)(C)C)cc1 (stereo unspecified) 15.1%
C[C@H](CO)N1C[C@H](C)[C@@H](CN(C)S(=O)(=O)c2ccc(F)cc2)Oc2ccc(NC(=O)NC3CCCCC3)cc2C1=O 6.3%
CC(C)(Oc1ccc(Cl)cc1)C(=O)N(Cc1ccccc1)c1ccccn1 1.14%
Cc1ccc2sc(NNC(=O)c3cc(=O)c4ccccc4o3)nc2c1C 24.2%
Cc1cc(C)c2nc(NNC(=O)c3cc(=O)c4ccccc4o3)sc2c1 10.6%
Cc1ccc(OCCCCN2CCCCC2)c(Br)c1 6.79%
Clc1ccc(OCCCN2CCCC2)cc1Cl -13.7%
Cc1ccc(C)c(OCCCN2CCNCC2)c1 7.95%
Cc1ccc(C(C)C)c(OCCCCCN2CCOCC2)c1 7.81%
Cc1cc(OCCCN2CCCC2)ccc1Cl 7.71%
Cc1ccc(C)c(OCCCCN2CCNCC2)c1C 4.36%
Cc1cc(C)c(OCCCCN2CCNCC2)c(C)c1 8.89%
Cc1ccc(C)c(OCCCN2CCCC2)c1 19.9%
Cc1cc(C)n2c(SCC(=O)Nc3ccccc3C#N)nnc2n1 2.29%
COc1ccc(CCN2CCCn3c2nc2c3c(=O)[nH]c(=O)n2C)cc1OC 6.67%
CCC1(NC(C)=O)CC2CC1CC2NC(C)=O (stereo unspecified) 1.95%
CCCC(C)NC(=O)COC(=O)c1ccccc1SCC(=O)NC(C)CCC (stereo unspecified) 2.85%
Cc1ccc(P(=O)(O)c2ccc(C)cc2)cc1 8.6%
Cc1ccc(OCCN2CCCCCC2)c(C)c1 10.9%
Cc1ccc(OCCCCN2CCCCC2)c(C)c1 2.28%
Cc1ccccc1OCCCN1CCCC1 26.5%
Cc1ccccc1OCCOCCN1CCCCCC1 -5.57%
CC1CCCN(C(=O)C2CCN(Cc3ccc4c(c3)OCO4)CC2)C1 (stereo unspecified) 5.33%
COc1ccc(C(=O)Nc2c(C(C)(C)C)nn(C)c2C(C)(C)C)cc1 10.2%
CCOC(=O)C1CCN(S(=O)(=O)c2ccc(Cl)cc2)CC1 4.24%
CCOC(=O)c1sc2nc(CSc3ccccc3)nc(N3CCC(C(N)=O)CC3)c2c1C -5.99%
Cc1sc2nc(CSc3ccccc3)nc(N3CCN(C)CC3)c2c1C 7.15%
COc1cc(C(=O)OCCN2CCCCC2)ccc1O 21.2%
C=CCOc1ccc(/C(CC)=N/O)cc1OC 3.46%
COc1cc(C(=O)C(=O)c2ccc(O)c(OC)c2)ccc1O 13.4%
CC/C(=N\O)c1ccc(OC)c(OC)c1 8.04%
COc1ccc(C(=O)Nc2ccc(Oc3nc(C)nc4sc(-c5ccccc5)cc34)cc2)cc1OC 2.99%
CC(C)(C)NC(=O)C(c1ccc(O)cc1)N(C(=O)CCC(=O)Nc1nccs1)c1cccc(F)c1 (stereo unspecified) 8.98%
COc1ccc(/C=N/n2c(-c3cc(C)[nH]n3)n[nH]c2=S)cc1 21.4%
COc1cc(/C=N/N2CCCCC2)cc(OC)c1O 17.9%
COc1cc(/C=N/n2c(C)nnc2C)cc(OC)c1OC 3.62%
COc1cc(/C=N/n2c(-c3ccccc3)n[nH]c2=S)cc(OC)c1OC 14.2%
O=C(COc1ccc(Cl)cc1)Nc1ccc(C(=O)NCc2cccnc2)cc1 9.05%
COc1ccc(NC(=O)c2cccc3ccccc23)cc1OC -23.3%
O=C(O)CCS(=O)(=O)c1ccccc1Cl -0.02%
COc1cccc(N(CC(=O)N2CCN(C)CC2)S(=O)(=O)c2ccc(C)cc2)c1 -2.09%
Cc1ccc(S(=O)(=O)N2CCN(c3ccc(C(=O)N4CCOCC4)cc3[N+](=O)[O-])CC2)cc1 3.02%
CC(=O)Nc1nonc1NC(=O)CSc1ncn[nH]1 1.36%
CCOC(=O)C1C(=O)N(C(=O)c2ccc(OC)cc2)CC1c1ccccc1 (stereo unspecified) 3.29%
O=C(C[C@@H]1C/C=C\C[C@H](NC(=O)OCC2c3ccccc3-c3ccccc32)C(=O)OC[C@H]2CCCN2C1=O)NCCO 5.33%
O=C(N/N=C\c1cccnc1)c1ccc(Cl)cc1Cl 8.54%
CC(C)/C=C(/C(=O)c1ccc(Cl)cc1Cl)n1cncn1 7.69%
COc1ccc(/C=C(/C(=O)c2ccc(Cl)cc2Cl)n2cncn2)cc1 11.7%
CN(C)c1ccc(/C=C(/C(=O)c2ccc(Cl)cc2Cl)n2cncn2)cc1 3.83%
